Activity calls are given as the source filed them. The calls were made as follows: active = hit-call score of the fitted dose curve at least 0.9, where 1 is the maximum; inactive = score below 0.9.
Assay: ATG_FoxO_CIS: Attagene CIS-FACTORIAL HepG2 Assay for human Forkhead box O (FoxO) (AID 2282943)
Conditions: HepG2 Attagene cis-reporter, FoxO element, mRNA; actives raise or lower the signal
Procedure: ATG_CIS is a cell-based, multiplexed-readout assay that uses HepG2, a human liver cell line, with measurements taken at 24 hours after chemical dosing in a 24-well plate.ATG_FoxO_CIS is one of 52 assay component(s) measured or calculated from the ATG_CIS assay. It is designed to make measurements of mRNA induction, a form of inducible reporter, as detected with fluorescence intensity signals by Reverse transcription polymerase chain reaction (RT-PCR) and Capillary electrophoresis technology.Data from the assay component ATG_FoxO_CIS was analyzed into 1 assay endpoint. This assay endpoint, ATG_FoxO_CIS, was analyzed with bidirectional fitting relative to DMSO as the negative control and baseline of activity. Using a type of inducible reporter, measures of mRNA for gain or loss-of-signal activity can be used to understand the reporter gene at the transcription factor-level as they relate to the gene FOXO1 and FOXO3. Furthermore, this assay endpoint can be referred to as a primary readout, because this assay has produced multiple assay endpoints where this one serves a reporter gene function. To generalize the intended target to other relatable targets, this assay endpoint is annotated to the dna binding intended target family, where the subfamily is forkhead box protein.
Human liver HepG2 cells are transiently transfected with multiple reporter transcription units (MRTUs) in 6-well plates using FuGene 6 reagent (Roche; 3 ml FuGene/1 mg DNA). The MRTU constructs are regulated by a cis-regulating element (promoter). […] A major difference between the CIS and TRANS system is that in CIS activities of endogenous TFs are measured, whereas the TRANS assay evaluates changes in activities of exogenous, chimeric NR-Gal4 proteins. […] At the end of 24 hour incubation, total RNA was isolated using TriZol reagent (Invitrogen). The isolated RNA is then reverse-transcribed using oligo(dT) primer and Mo-MLV reverse transcriptase (Invitrogen) with DNAse I (Ambion) treatment for 30 min. The one-tenth of the produced cDNA was amplified by PCR using Taq DNA polymerase (Invitrogen) and two reporter sequence-specific primers. The PCR products were fluorescently labeled by primer extension with 6-arboxyfluorescein (6-FAM) 5'-labeled reporter sequence-specific primer (2 min at 95 C, 20 s at 68 C and 10 min at 72 C) and these products were digested with 5U of HpaI (New England Biolabs) for 2h at 37 C. The fragments were purified using Qiaquick PCR columns (Qiagen), analyzed on an ABI 3130xL genetic analyzer (Applied Biosystems) with peak positions identified by using a set of X-rhodamine (ROX)-labeled MapMarker1000 molecular weight standards (BioVentures). The raw capillary electrophoresis data was processed using Attagraph software (Attagene).

Structure (SMILES)	outcome	AC50
CCC(C)(O)CCCC(C)C (stereo not given)	inactive	–
CCOC(=O)CC(=O)c1ccccc1	inactive	–
CCCSSCCC	inactive	–
CC(C)COC(=O)CC(C(=O)OCC(C)C)S(=O)(=O)O (stereo not given)	inactive	–
CCc1cccc(CC)c1	inactive	–
O=C(O)c1cc(O)c2ccccc2c1O	–	52 µM (active)
CO[Si](CCCS)(OC)OC	inactive	–
O=C(O)C1CCC(C(=O)O)CC1 (stereo not given)	inactive	–
Nc1cccc(N)n1	inactive	–
CCCCOCC(C)O (stereo not given)	inactive	–
NNS(=O)(=O)c1ccc(Oc2ccc(S(=O)(=O)NN)cc2)cc1	inactive	–
O=C1CCCCCCCCCCC1	inactive	–
CCCCCCCCCCCCCc1ccccc1	inactive	–
O=C(O)CC(C(=O)O)S(=O)(=O)O (stereo not given)	inactive	–
CCCCCCCCCC(C)=O	inactive	–
CC/C=C\C/C=C\C/C=C\CCCCCCCC(=O)OC	–	158 µM (active)
Cc1ccc(S(=O)(=O)N=C=O)cc1	inactive	–
CCOC(=O)C1=NN(c2ccc(Cl)cc2Cl)C(C)(C(=O)OCC)C1 (stereo not given)	inactive	–
CC(C)(C)C1CCC(=O)CC1	inactive	–
Cn1ccnc1	inactive	–

Structure (SMILES)	outcome	AC50
C=CC(=O)OCCCCCCOC(=O)C=C	inactive	–
CC1CC(=O)CC(C)(C)C1 (stereo not given)	inactive	–
C=C[Si](OCCOC)(OCCOC)OCCOC	inactive	–
C=CC(=O)O[C@H]1C[C@@H]2CC[C@@]1(C)C2(C)C	inactive	–
CCCCC(=O)O	inactive	–
N#CC1(N)CCCCC1	inactive	–
CCOC(=O)OC(=O)OCC	inactive	–
CC(=O)CCC1=C(C)CCCC1(C)C	inactive	–
Fc1ccc(Br)cc1	inactive	–
CCC1(C)C(=O)N(Cl)C(=O)N1Cl (stereo not given)	–	29.8 µM (active)
Nc1ccc(Cl)c(N)c1	inactive	–
Cc1c(O)cccc1O	inactive	–
CC(C)OC(=O)c1ccccc1	inactive	–
Cc1cc(C)n(CO)n1	inactive	–
Oc1ccc(/C=C/c2cc(O)cc(O)c2)cc1	inactive	–
CC(C)c1cc(C(C)C)cc(C(C)C)c1	inactive	–
C=CC(=O)NCOCCCC	inactive	–
O=C1CCCN1C1CCCCC1	inactive	–
COC(=O)c1ccc(C(=O)OC)c(C(=O)OC)c1	inactive	–
CC(C)(CO)C(O)C(=O)NCCCO (stereo not given)	inactive	–
